PfHsp40 rescue: compounds rescuing yeast from Plasmodium falciparum HSP40 toxicity; 340,000 tested, 0.68% active; S. cerevisiae expressing PfHsp40, growth rescue, ATP luminescence; growth rescue, % at 12.5 µM; in the data active = growth rescue above about 28%, passing the limit was not always enough;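 note: yeast W303a lacking pdr1 and pdr3 grown in galactose medium; growth measured after three days at 30 °C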
Y pestis TopoI: blocks Yersinia pestis topoisomerase I activity; activity, % at 10 µM; 360,000 tested, 0.064% active; Y. pestis Topo-I cleavage product accumulation, plate reader; in the data active = activity above about 50%, passing the limit was not always enough
PrP UTR inh: inhibition of PrP 5' UTR reporter expression; cell-based PrP 5' UTR mRNA reporter, plate reader; inhibition, % (concentration not given with the values); 340,000 tested, 0.35% active; AID 488862; in the data active = inhibition above about 52%; note: 0 = median of the neutral control wells
Sa RN4220 lethal: kills Staphylococcus aureus RN4220; S. aureus RN4220 growth, OD600, 16 h; inhibition, % (test concentration not listed); 330,000 tested, 0.33% active; AID 1259311; in the data active = inhibition above about 85%;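 note: plate controls were untreated cells for no effect and reference antibiotic for full effect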
BJeLR lethal: BJeLR cell viability loss; BJeLR (HRASV12) viability, CellTiter-Glo ATP luminescence, 48 h; 300,000 tested, 0.17% active; inhibition, % (no concentration beside the values); in the data active = inhibition above about 50%
ugtP null kill: compounds lethal to S. aureus RN4220 ugtP deletion mutant; 330,000 tested, 0.54% active; AID 1259309; OD600 growth, 16 h; growth inhibition, % (concentration not given with the values); in the data active = growth inhibition above about 68%;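 note: plate controls were untreated wells for no effect and antibiotic for full effect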
Active calls of the source: *; / = not tested or not shown. The list is not random: actives were taken first. Their share in the collection is about 1.4%.

SMILES	PfHsp40 rescue	Y pestis TopoI	PrP UTR inh	Sa RN4220 lethal	BJeLR lethal	ugtP null kill
ON=Cc1cc(Br)cc(Br)c1OCc1ccccc1	/	/	/	-12	/	91*
CC(C)Cn1c(=O)n(C)c(=O)c2[nH]cnc21	37*	3	-25	4	-2	1
CC(=O)O[C@H]1[C@@H](O)[C@H](O)[C@H](Oc2c(O)c(C)c3c4c2[C@@H](C)CC[C@@H]4[C@@H](C)C[C@H]3C=C(C)C)O[C@H]1C	125*	1	-21	/	/	/
COC(=O)C1=CC(C(=O)OC)C2C3=C(C(=O)C24CCCCC4)C(C)n2c(=O)n(C)c(=O)n2C3C1 (stereo not drawn)	/	/	/	6	/	-7
CC1CN(C(C)CO)C(=O)Cc2cc(NC(=O)Nc3ccc4c(c3)OCO4)ccc2OC1CN(C)S(=O)(=O)c1cccs1 (stereo not drawn)	/	/	/	-1	/	-1
CCCCC(=O)O[C@]1(C(=O)CO)CCC2C3CCC4=CC(=O)CC[C@]4(C)C3C(O)C[C@@]21C (stereo partly drawn)	/	/	/	13	/	5
CCCCCCC(Cl)(Cn1ccnc1)c1ccccc1 (stereo not drawn)	255*	20	-12	5	-3	13
FC(F)(F)c1cnc(N2CCCN(C(=S)Nc3ccccc3)CC2)c(Cl)c1	8	-2	-15	-1	5	-15
O=C(N/N=C/c1c(O)n(-c2ccc(Cl)cn2)c(=O)c2ccccc12)c1ccncc1	29*	-1	-3	2	2	-14
O=C(Nc1nnc(-c2ccccc2)o1)c1nc2ccccc2s1	-1	3	-35	98*	6	98*
O=C(O)c1cccc2c1NC(C(=O)O)C1CC(Sc3ccccc3[N+](=O)[O-])C(Cl)C21 (stereo not drawn)	55*	-29	-30	35	/	24
Cc1ccc(C(=O)c2cc([N+](=O)[O-])ccc2N2CCOCC2)cc1C	1	18	24	-1	8	8
O=C(Nc1cc(Cl)cc(Cl)c1)C1CCCC1	70*	-13	-37	-7	3	18
O=C(c1ccc([N+](=O)[O-])o1)N1CCc2ccccc21	3	-5	1	20	-7	26
COc1ccccc1/C=C1\SC(=S)N(CCC(=O)NNC(=O)c2ccccc2O)C1=O	105*	28	-19	21	-1	-10
CCOC1=C(C#N)CC2(CC1)c1ccccc1-c1ccccc12	1	34	-17	-10	/	-5
CN(C)c1ccc(/C=C/c2nc3ccccc3s2)cc1	2	3	31	2	21	-5
FC(F)(F)c1ccc(C2C3CN(Cc4ccc(-c5ccccc5)cc4)C(c4ccccc4)C34CC2(c2cccnc2)C4)cc1 (stereo not drawn)	/	/	/	5	/	0
O=[N+]([O-])c1ccc(NC(=S)NCCc2ccccc2)cc1	-1	-9	-21	9	-6	-31
Cc1ccc(-c2nc(N)sc2-c2ccccc2)cc1C	-1	10	-90	-12	-3	96*
O=C(NC(=S)Nc1ncc(Br)cc1Br)c1cncc(Br)c1	0	-5	-7	16	2	-30
C=CCN1c2ccccc2[C@]23CC(C(=O)OC)N(C(=O)NC4CCCC4)C2=NC(C(=O)OC)=C(C(=O)OC)C13 (stereo partly drawn)	/	/	/	-4	/	6
O=C(Nc1ccc(F)cc1)Nc1cnccn1	-1	4	-16	1	0	2
CC(C)(C)c1cc(C(c2cccnc2)N2CCN(CCO)CC2)cc(C(C)(C)C)c1O (stereo not drawn)	30*	8	-19	71	18	81
O=C(COc1cccc(F)c1)Nc1nc(-c2ccccn2)cs1	/	3	/	/	/	/
SMILES	PfHsp40 rescue	Y pestis TopoI	PrP UTR inh	Sa RN4220 lethal	BJeLR lethal	ugtP null kill
COc1ccc(-c2sc3ccccc3c2C#CCCO)cc1	41*	13	-22	/	-6	/
COc1cccc(C(=O)CC(=O)C(=O)Nc2ccc(C)cc2Cl)c1	1	-7	-29	77	2	87*
Cc1cc(C)n(-c2nc(-c3cccc(Cl)c3)cs2)n1	0	23	-63	0	7	88*
CCOC(=O)Cc1cc(=O)n(-c2nc3ccccc3s2)[nH]1	140*	3	-9	33	-7	8
CN1CCCC1CCNC(=O)c1cccc2c1C(=O)c1ccc(N3CCCC3)cc1S2(=O)=O (stereo not drawn)	/	/	/	7	/	1
COc1ccc(/C=C2/SC(=S)N(CCCC(=O)Nc3ccccc3C(=O)O)C2=O)cc1	0	11	18	35	1	30
Cc1ccc(CN2CCC(CNC(=O)Nc3ccccc3F)CC2)cc1	55*	2	-1	1	-3	13
C=CCN1c2ccccc2[C@]23CC(C(=O)OC)N(C(=O)NCCC)C2=NC(C(=O)OC)=C(C(=O)OC)C13 (stereo partly drawn)	/	/	/	-1	/	8
C[C@@]12C(=O)N(Cc3ccc(Cl)cc3)CC(=O)N1C1c3ccccc3OCC1C2c1ccccc1 (stereo partly drawn)	/	/	/	-5	/	10
O=C(COc1ccc([N+](=O)[O-])cc1)Nc1nc(-c2ccccn2)cs1	271*	-11	-5	12	3	-8
COC(=O)C1CC1C(NC(=O)c1cnccn1)c1ccccc1 (stereo not drawn)	/	/	/	4	/	-1
O=C1C2=C(NC(=S)NC2c2ccc(Cl)cc2)NC(c2ccc(Cl)cc2)N1c1ccc(Cl)cc1 (stereo not drawn)	-1	16	-4	100*	-5	93*
CC(=O)Nc1ccc(NC(=O)c2cccc(S(=O)(=O)N(C)C3CCCCC3)c2)cc1	0	8	-13	5	/	2
COCCNC(=O)/C(C#N)=C/c1ccc2c(c1)OCO2	-1	1	-1	7	-1	14
CCN(CC)c1ccc(C=NNc2nc3ccccc3[nH]2)cc1	/	/	/	97*	/	99*
CCN1C(=O)C2C(c3ccc(C)cc3)N3C(=O)N(c4ccc(C)cc4)C(=O)[C@@]3(Cc3ccccc3)C2C1=O (stereo partly drawn)	/	/	/	7	/	1
Clc1ccc(SCNc2ccccc2Cl)cc1	0	6	-22	3	2	88*
CCn1c(SCC(=O)Nc2nc(-c3ccc(C)cc3)cs2)nnc1-c1ccccc1O	86*	18	-21	-8	5	37
O=c1c2ccccc2nc(/C=C/c2ccc([N+](=O)[O-])cc2)n1CCCO	0	-3	3	3	8	-17
CC(NC(=O)c1ccc([N+](=O)[O-])o1)C12CC3CC(CC(C3)C1)C2 (stereo not drawn)	-1	3	-34	36	-6	32
COc1cc(C=NNc2cccc(C)c2)cc(Br)c1O	/	/	/	54	/	96*
CN1CCN(c2c(F)cc3c(=O)c(C(=O)O)cn4c3c2SCC4)CC1	0	1	-16	99*	-1	99*
